High-throughput results (PubChem BioAssay)
ALOX12 inhib: qHTS Assay for Inhibitors of 12-hLO (12-human lipoxygenase); AID 1452, 2008; actives 0.12% (n = 150,000); purified 12-hLO, xylenol orange hydroperoxide absorbance; Potency, µM (highest dose often 57.1 µM), for inactives: top-dose activity change, negative = inhibition, actives largely listed as inhibitors; Polyunsaturated fatty acid lipoxygenase ALOX12 (Homo sapiens), P18054; active means well fitted inhibition curve with a large enough effect; inconclusive means small, poorly fitted or top-dose-only effect; further: potency means the concentration at half of the fitted maximal effect; nearly all actives have a fitted effect of over 55% in size
Target sequence (P18054 whole entry, looked up): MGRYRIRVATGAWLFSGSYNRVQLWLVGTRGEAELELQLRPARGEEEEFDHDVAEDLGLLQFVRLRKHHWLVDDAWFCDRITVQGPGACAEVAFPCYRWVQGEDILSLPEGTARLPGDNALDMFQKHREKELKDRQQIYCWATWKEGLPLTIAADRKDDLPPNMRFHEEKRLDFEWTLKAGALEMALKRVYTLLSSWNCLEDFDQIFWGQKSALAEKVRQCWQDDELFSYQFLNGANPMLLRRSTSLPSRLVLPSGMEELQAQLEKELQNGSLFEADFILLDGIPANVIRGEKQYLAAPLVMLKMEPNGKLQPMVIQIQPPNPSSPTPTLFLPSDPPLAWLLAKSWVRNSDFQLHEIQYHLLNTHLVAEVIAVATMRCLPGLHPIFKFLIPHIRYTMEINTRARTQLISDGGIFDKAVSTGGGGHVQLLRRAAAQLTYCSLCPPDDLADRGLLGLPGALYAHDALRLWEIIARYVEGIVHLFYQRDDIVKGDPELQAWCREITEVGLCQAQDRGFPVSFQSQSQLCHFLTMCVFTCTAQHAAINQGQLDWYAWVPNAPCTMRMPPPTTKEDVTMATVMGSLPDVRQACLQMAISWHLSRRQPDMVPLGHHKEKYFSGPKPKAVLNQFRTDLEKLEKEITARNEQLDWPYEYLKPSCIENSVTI
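Purified human 12hLO (150 nM), preincubated 15 min with compound, then 40 uM arachidonic acid for 30 min, room temperature, Hepes pH 7.0 with 0.01% Triton X-100. Hydroperoxide detected by ferrous iron/xylenol orange; 573/405 nm absorbance ratio gives reaction progress.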
HPGD inh: qHTS Assay for Inhibitors of HPGD (15-Hydroxyprostaglandin Dehydrogenase); 15-hydroxyprostaglandin dehydrogenase [NAD(+)] (Homo sapiens), P15428; purified HPGD, NADH fluorescence kinetic, PGE2 substrate; Potency, µM, for the others: top-dose activity change, negative = inhibition, hits mostly inhibitors; actives 4.3% (n = 150,000); AID 894, 2007; further: potency means the concentration at half of the fitted maximal effect
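20 nM HPGD preincubated 15 min at room temperature with compound in 50 mM Tris-HCl pH 8, 0.01% Tween 20. Started with 1 mM NAD+ and 30 uM prostaglandin E2; NADH fluorescence (360/450 nm) read 5 times over 30-s intervals, last minus first.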
LMNA splice mod: qHTS Assay for Modulators of Lamin A Splicing. HeLa LMNA splicing GFP/RFP minigene ratio, 48 h. Potency, µM (highest dose often 46.1 µM), without a hit: at the top dose ratio change, negative = inhibition, actives largely listed as inhibitors. actives 0.01% (n = 200,000); active means well fitted inhibition curve with a large enough effect in the signal ratio, with a control signal flat, not every such curve was filed as active; inconclusive means small, poorly fitted or top-dose-only effect, or effect the other way, or a change in a side signal; the % refers to the signal ratio; further: potency means the concentration at half of the fitted maximal effect
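S3 HeLa stable clones carrying a lamin A-EGFP splicing minigene plus DsRed2 were seeded at 600 cells/well in Opti-MEM with 2% FBS, pin-dosed and incubated 48 h at 37°C. Acumen cytometry (488 nm) gave the GFP/RFP total-intensity ratio.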
PNC assembly inh: High Content Assay for Compounds that inhibit the Assembly of the Perinucleolar Compartment | PC3M PTB-GFP, PNC prevalence imaging, 16 h; hits give low values | activity change (PNC), negative = inhibition, % at 10 µM | actives 3.1% (n = 140,000);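 active means readout at or below -70, meaning at least 70% loss of cells showing the perinucleolar compartment, a nuclear body marking cancer cells; inconclusive means readout between -30 and a set limit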;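 further: plate controls were DMSO wells for no effect and camptothecin positive control wells for full effect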
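Compounds are pinned in duplicate onto adhered PC3M cells stably expressing GFP-tagged PTB and incubated 16 h at 37 C. Cells are then fixed, nuclei stained with Hoechst, and PNC-positive cells counted.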
ALDH1A1 block: qHTS Assay for Inhibitors of Aldehyde Dehydrogenase 1 (ALDH1A1); AID 1030, 2008; Potency, µM (titrated, usually from 75.3 µM), for inactives: at the highest dose activity, negative = inhibition, actives largely listed as inhibitors; Aldehyde dehydrogenase 1A1 (Homo sapiens), P00352; Purified ALDH1A1, NADH fluorescence, propionaldehyde substrate; actives 7.3% (n = 220,000);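 further: potency means the concentration at half of the fitted maximal effect; plate controls were no enzyme wells and a reference inhibitor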
Starred values were filed as active, the others as inactive; ? = inconclusive; nt = no result given; [ ] = remark or other dose. The list is not random: actives were taken first. Their share in the collection is about 10%. Unless noted, the call rests on the fitted dose curve; in most records, active means well fitted inhibition curve with a large enough effect (not every such curve was filed as active); inconclusive means small, poorly fitted or top-dose-only effect, or another doubt; inactive means no such curve, though single readings can be large or run the other way. Unless noted, on the % scale 0 is the no-effect control and ±100 the full control effect.

SMILES	ALOX12 inhib	HPGD inh	LMNA splice mod	PNC assembly inh	ALDH1A1 block
COc1ccc(NC(=O)c2ccc3c(SCC(=O)O)c4c(nc3c2)CCCC4)cc1Cl	nt	nt	-9.0%[46 µM]	nt	?
COc1ccccc1CN(Cc1nc2ccccc2c(=O)[nH]1)S(=O)(=O)c1ccc2ccccc2c1	1.7%	-15.4%	?	20.7	?
O=C1CN(C(=O)COC(=O)CCSc2ccccc2Cl)c2ccccc2N1	-0.4%	17.8µM*	1.9%	24.1	14.1µM*
COC(=O)c1coc(-c2ccc(C)cc2)c1C(=O)OC	-7.0%	-23.2%	9.8%	7.6	22.4µM*
CC(Oc1ccccc1F)C(=O)Nc1ccc(-c2nc3ccccc3s2)cc1 (configuration not stated)	nt	nt	13.2%[46 µM]	nt	nt
Cc1ccc(C(=O)CSC2=C(C#N)C(c3ccco3)C3=C(CCCC3=O)N2)cc1 (configuration not stated)	-10.8%	-15.7%	-16.5%	-2.0	?
CC[C@@H](C)CN1C(=O)N[C@@H](c2ccccc2)C(C(=O)OC)=C1C	0.4%[11.4 µM]	-1.5%	-1.9%[9.22 µM]	nt	11.5%[13.5 µM]
NN1C(=O)/C(=C\c2ccco2)SC1=S	nt	nt	nt	nt	1.26µM*
CC(c1ccccc1)n1cc(C(=O)NCc2ccccn2)nn1 (configuration not stated)	4.7%	-3.9%	6.3%	-5.2	1.6%
COc1ccc(CCNC2=C(Cl)C(=O)N(CCc3ccc(OC)c(OC)c3)C2=O)cc1OC	-5.5%	-22.4%	-10.1%	22.5	-4.6%
CCCCC(=O)NNC(=S)NC(=O)c1ccc([N+](=O)[O-])cc1	nt	nt	?	nt	5.62µM*
CNC(=S)N/N=C(\C)c1ccc(N2CCOCC2)cc1	-3.0%	-18.1%	-11.4%	-112.3*	?
CS(=O)(=O)N1CCC(C(=O)NCc2ccc(F)cc2)CC1	nt	nt	nt	nt	2.9%
CSC1=N/C(=C\c2ccc(C)o2)C(=O)S1	?	?	5.4%	-6.8	10µM*
COc1ccc(N2CCN(Cc3nc4c(c(=O)n(C)c(=O)n4C)n3CC(C)=O)CC2)cc1	-1.4%	-3.0%	3.5%	-8.7	7.7%
CC1CCCN(C(=O)CCCn2c(=S)[nH]c3ccccc3c2=O)C1 (configuration not stated)	-0.4%	7.94µM*	10.9%	?	17.8µM*
COC(=O)c1cn(C)c2ccc(S(=O)(=O)N3CCCC3)cc2c1=O	-3.0%	8.91µM*	?	-108.5*	?
FC(F)(F)c1cnc(NNC(=S)Nc2ccccc2Cl)c(Cl)c1	-7.0%	nt	-20.7%	1.2	1.5µM*
O=C(CSc1n[nH]c(-c2ccc(F)cc2)n1)NCCc1ccccc1	nt	nt	0.0%[46 µM]	nt	nt
Cc1ccc(C)c(NNC(N)=S)c1	nt	nt	nt	nt	12.6µM*
CN(C)S(=O)(=O)c1cccc(NC(=O)c2cc(-c3cccs3)nn2-c2ccccc2)c1	0.8%	?	14.5%	11.4	22.4µM*
COc1ccc(/C=C/C(=O)NCCSCc2ccco2)cc1	1.0%	14.1µM*	2.7%	38.9	?
COC(=O)CC1c2ccccc2C=C(C2CC2)N1C(=O)OC (configuration not stated)	14.2%[11.4 µM]	-3.3%	6.9%[9.22 µM]	nt	1.2%
CCc1ccccc1NC(=O)c1cnc2sc(N3CCCC3)nn2c1=O	nt	nt	2.7%[46 µM]	nt	nt
COc1ccc(CNC(=O)CN(Cc2ccccc2)S(=O)(=O)c2ccc(Cl)cc2)cc1	-3.0%	-13.6%	-19.3%	22.7	?
SMILES	ALOX12 inhib	HPGD inh	LMNA splice mod	PNC assembly inh	ALDH1A1 block
CCOC(=O)/C(C)=C1\NC(C)(C)Cc2ccccc21	-10.9%	20µM*	?	53.7	?
CC1(C)OC(=O)C(=CNc2ccccc2F)C(=O)O1	0.1%	-7.1%	-0.9%	?	?
O=C(CCc1ccccc1)OCC(=O)c1ccc([N+](=O)[O-])cc1	nt	nt	nt	nt	8.91µM*
Cc1c(C(=O)N2CCN(C)CC2)oc2c1C(=O)CC(C)(C)C2	-10.8%	-11.0%	12.2%	-23.2	22.4µM*
Cc1cc(C(=O)COC(=O)C2=COCCO2)c(C)n1-c1ccc2c(c1)OCO2	-5.4%	15.8µM*	13.7%	-12.0	15.8µM*
COC(=O)c1ccccc1S(=O)(=O)N1CCc2nc(-c3ccccc3)c3c(c2C1)CO[C@@H](C)C3	1.4%[11.4 µM]	-10.4%	-2.2%[9.22 µM]	nt	?
NNC(=S)Nc1ccccc1Cl	nt	nt	?	nt	28.2µM*
COc1ccc(S(=O)(=O)c2cn(Cc3ccccc3)c3cc(N4CCCC4)c(F)cc3c2=O)cc1	nt	nt	-0.3%[46 µM]	nt	nt
COCCn1c(=O)c(CCc2ccccc2)nc2cnc(OCc3ccccc3)nc21	nt	nt	?	nt	25.1µM*
CCC1Oc2ccc(C)cc2N(CC(=O)N2CCN(c3ccccc3OC)CC2)C1=O (configuration not stated)	nt	nt	-14.7%[46 µM]	nt	nt
COC(CNS(=O)(=O)c1cccc2nonc12)OC	nt	nt	6.5%[46 µM]	nt	?
CC(=O)N1N=C(c2ccccc2)CC1c1cn(Cc2ccccc2)c2ccccc12 (configuration not stated)	2.7%	-13.5%	?	?	28.2µM*
C[C@@H](NC(=O)c1nc[nH]c1C(=O)N[C@@H](Cc1ccccc1)C(=O)OCc1ccccc1)c1ccccc1	nt	nt	nt	nt	9.3%
CN1CCN(/N=C/c2ccc(-c3ccccc3)cc2)CC1	nt	nt	-1.2%[9.22 µM]	nt	-3.8%
Cc1cc(C)c(S(=O)(=O)N(CC(=O)O)C2CCCCC2)c(C)c1	-5.3%	-7.0%	-3.8%	-97.3*	10.5%
Cc1ccc(Cn2nnnc2CN2CCC(O)(c3ccccc3F)CC2)cc1	-16.8%	-10.5%	-12.0%	-100.0*	?
Cc1oc(-c2ccccc2Cl)nc1CSc1nc2c(c(=O)[nH]1)CCC2	-2.7%	2.82µM*	?	19.4	-8.2%
CCOC(=O)C1CCCN(C(=O)c2ccc3c(c2)OCO3)C1 (configuration not stated)	1.2%	10µM*	-4.0%	252.8	?
Cc1cc(NC(=S)Nc2cccnc2)ccc1Br	nt	nt	nt	nt	22.4µM*
CSC1=C(C#N)C(c2ccc3c(c2)OCO3)C2=C(CCCC2=O)N1 (configuration not stated)	-3.9%	15.8µM*	-11.8%	-23.3	-5.6%
CNC(=O)c1nnsc1S(=O)c1ccc(Cl)cc1 (configuration not stated)	nt	nt	-1.1%[9.22 µM]	nt	22.4µM*
Cc1ccc(N2CC(NC(=O)Cc3ccc(F)cc3)CC2=O)cc1C (configuration not stated)	nt	nt	7.2%[46 µM]	nt	nt
CC1CC(=O)NN=C1c1ccc(N(C)C)c([N+](=O)[O-])c1 (configuration not stated)	-3.8%	-7.0%	-6.0%	1.3	?
O=C(c1cnccn1)N1CCC2(CC1)CN(Cc1nccs1)C2	-1.7%	-8.5%	nt	nt	5.5%
Cc1cc(/C=N/N2CCN(C)CC2)c(C)n1-c1ccccc1F	nt	nt	-2.1%[46 µM]	nt	11.2µM*
Cc1ccc2c(c1)N(C(=O)N1CCC(C(=O)NCCc3ccc(Cl)cc3)CC1)CC(C)O2 (configuration not stated)	nt	nt	-7.5%[46 µM]	nt	nt
CN(C)C(=O)c1cc(C(=O)c2ccccc2Cl)c[nH]1	nt	nt	nt	nt	7.94µM*
O=C(O)CCCCCCNS(=O)(=O)c1ccccc1	5.0%	-16.9%	0.6%	23.5	?
COc1cc(OC)c(NC(=O)N2CCc3cc(OC)c(OC)cc3C2CC(=O)O)cc1Cl (configuration not stated)	nt	nt	-4.2%[46 µM]	nt	nt
